From PubChem
Most compounds without a hit are left out; they make up all but 5.9% or so of the library.
HSP90 inh: HSP90 inhibitors, primary screen, cell lysate, luminescence | Heat shock protein HSP 90 (rabbit reticulocyte lysate; luciferase refolding) | Rabbit reticulocyte lysate, luciferase refolding luminescence, 3 h | inhibition, % at 5.6 µM | hit rate 0.91% among 290,000;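 active means inhibition above the screen-wide mean plus 3 SD, computed separately per campaign, cut at about 16% in these data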;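 further: 0% = DMSO wells and 100% = 60 µM geldanamycin wells; inhibitors lower the luminescence because luciferase stays unfolded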
AHR activator: AHR activators, primary screen, cell-based, luminescence, luciferase reporter, human; AID 2796, 2010; activation, % at 5 µM; Aryl hydrocarbon receptor (Homo sapiens), P35869; hit rate 2.5% among 320,000; AHR-responsive luciferase reporter cells; in the data active means activation above about 47%;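 further: 0% = vehicle wells and 100% = reference agonist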
GAA850 FXN act: FXN promoter activators, primary screen, cell-based, luciferase luminescence, HEK293 lucGAA850; HEK293 lucGAA850 FXN promoter luciferase reporter, 24 h; percent of 10 µM SAHA response; activation, % at 6 µM; hit rate 0.56% among 360,000; AID 540364, 2011;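 active means activation above the average of all compounds screened plus 3 SD, cutoff fixed separately per campaign, cut at about 7.5% in these data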;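 further: 0% = DMSO wells and 100% = 10 µM SAHA wells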
HSF1 inhib: HSF1 inhibitors in luciferase reporter cells, primary screen, cell-based, NIH3T3, luminescence. AID 2098, 2009. NIH3T3-HGL HSE-luciferase, MG132-induced, luminescence 8 h; hits give low values. hit rate 0.77% among 300,000. activity change, negative = inhibition, % at 7.5 µM (by protocol);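 active means more than half of replicate wells show activity change below -50%, luminescence cut by over half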;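 further: luciferase reports HSF-1 transcriptional activity via heat shock element; 0% = median of DMSO wells and -100% = zero luminescence signal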
NR0B1 inh: DAX1 (NR0B1) inhibitors, primary screen, cell-based, HEK293, Gal4-DAX1, luciferase luminescence; Nuclear receptor subfamily 0 group B member 1 (Homo sapiens), P51843; HEK293 Gal4-DAX1 luciferase reporter; inhibition, % at 6.75 µM; hit rate 0.99% among 340,000; AID 504766, 2011;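 active means inhibition above the mean over all tested compounds plus 3 SD, cut at about 4.2% in these data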;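 further: 0% = DAX1-transfected cells with DMSO and 100% = empty-vector control cells with DMSO; inhibition shows as a rise in luminescence from relieved DAX1 repression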
Target sequence (P51843 207-470 limits assumed): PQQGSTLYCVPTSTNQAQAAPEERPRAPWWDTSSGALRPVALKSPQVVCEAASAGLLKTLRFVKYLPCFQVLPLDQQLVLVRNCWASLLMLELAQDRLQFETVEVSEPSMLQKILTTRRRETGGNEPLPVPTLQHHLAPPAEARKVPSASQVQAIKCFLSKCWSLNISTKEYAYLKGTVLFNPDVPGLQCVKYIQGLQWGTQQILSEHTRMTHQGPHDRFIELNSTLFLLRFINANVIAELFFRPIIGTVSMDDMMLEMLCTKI
HSF-1 act: HSF-1 activators, primary screen, NIH3T3-HGL cells, MG132 stress, luminescence, single point. activation, % at 9 µM. NIH3T3-HGL HSF-1 luciferase reporter, 8 h; 100% = twice DMSO control signal. hit rate 1.7% among 300,000;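 active means mean replicate activation of at least 50% with a set share of replicates each reaching 50%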;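 further: 0% = median of the neutral control wells and 100% = twice that signal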
* = called active by the depositor; . = not tested or not shown.

SMILES	HSP90 inh	AHR activator	GAA850 FXN act	HSF1 inhib	NR0B1 inh	HSF-1 act
CCN(Cc1ccccc1)S(=O)(=O)c1ccc(F)cc1	0	-1	3	-62*	0	-67
O=C1Nc2ccc(Br)cc2C1Cc1ccccc1F (stereo unspecified)	-2	57*	1	-1	-1	3
CC(=O)N1CSCC1C(=O)NNS(=O)(=O)c1cccc(C(F)(F)F)c1 (stereo unspecified)	-1	0	0	19	6.3*	75*
N#C/C(=C/c1ccc(N2CCOCC2)o1)c1nc2ccccc2[nH]1	-1	25	2	.	3	.
Cc1cc([N+](=O)[O-])nn1Cc1noc(C(=O)NCCCn2ccnc2)n1	-3	5	2	-10	0	12
COc1ccc(-c2nc(Cn3c(SCc4ccc(C)cc4)nc4ccncc43)c(C)o2)cc1OC	1	13	3	36	0	24
O=C(COc1ccccc1)NNc1nc2ccccc2s1	14	50*	-4	-34	6.5*	-41
COc1cccc2c(=O)c3ccccc3oc12	1	9	6	11	4.5*	8
O=C1CCCC(c2ccccc2)N1 (stereo unspecified)	1	4	1	-10	5.2*	-2
Cc1ccc(NC(=O)C2(C)CCN2C(=O)Cc2ccc(C(C)(C)C)cc2)cc1C (stereo unspecified)	.	.	0	.	.	.
Cc1ccc(C2=NCCn3c2c2ccccc2[n+]3[O-])cc1	.	20	0	-45	0	-56
Cc1cccc(CSc2nc3c(c(-c4cccs4)c2C#N)CN(C)CC3)c1	-4	1	1	47	0	77*
CC#CCN(Cc1ccco1)C(=O)C1CCC(=O)N(CCc2cccc(F)c2)C1 (stereo unspecified)	.	.	0	.	2	.
CC1(CCc2ccccc2)NC(=O)N(CC(=O)Nc2ccccc2)C1=O (stereo unspecified)	-1	3	5	5	4.7*	13
CCOCCC(=O)Nc1ccc2c(c1)c(=O)n(C)n2-c1ccccc1F	.	.	0	.	.	.
COc1ccc(-c2cc3ccccc3cn2)cc1	.	51*	2	.	1	.
O=C(NNc1nc2cc3c(cc2s1)OCO3)c1cccc(F)c1	-5	77*	2	8	0	10
CC1CC(C)CN(S(=O)(=O)CC23CCC(CC2=O)C3(C)C)C1 (stereo unspecified)	-5	1	-3	-3	1	8
CC(C)(C)c1ccc(OCC(=O)NN2Cc3ccccc3C2=N)cc1	1	4	1	38	-1	92*
Clc1ccc(NC2(c3nnnn3C3CCCCC3)CCCCC2)cc1	-2	1	3	12	4.7*	4
Oc1cccc(/C=C/c2ccc3cccc(O)c3n2)c1	6	70*	4	-15	3	-26
Cc1nn2c(NCCCn3ccnc3)cc(C(C)C)nc2c1-c1ccccc1	9	48*	-1	10	0	8
O=C(COC(=O)/C=C/c1cccc(C(F)(F)F)c1)NCc1cccs1	.	0	1	.	0	.
COc1cc(/C=C(\C#N)c2nc3ccccc3[nH]2)ccc1Oc1ccc([N+](=O)[O-])cn1	1	29	0	28	0	62*
O=C(O)c1cccc(N/N=C/c2cccs2)c1	52*	-11	4	-58*	-5	-62
SMILES	HSP90 inh	AHR activator	GAA850 FXN act	HSF1 inhib	NR0B1 inh	HSF-1 act
CCCC(=O)O/N=C(\c1ccccc1)c1ccncc1	-6	4	2	13	1	57*
Cc1cc(C)cc(NC(=S)N=Nc2c(O)n(C)c3ccc(S(=O)(=O)N4CCOCC4)cc23)c1	2	0	0	-1	-1	6
Cc1cccc(NC(=O)c2nc[nH]c2C(=O)Nc2cccc(C)c2)c1	-2	13	-2	22	1	53*
CCCNC(=O)c1cc2c(C(F)(F)F)nn(C)c2s1	1	4	2	-3	0	25
CC/C(=N\NC(=O)c1nnn(-c2nonc2N)c1CN(C)c1ccccc1)c1ccccc1	-2	3	0	4	-1	-13
C[C@]12c3[nH]c4ccc(Cl)cc4c3CCN1C(=O)[C@@H](CC(=O)NCc1ccco1)C[C@@H]2C(=O)N1CCOCC1	.	.	-3	.	0	.
COc1cc(C(=O)COC(=O)c2c(C)noc2C)cc(OC)c1OC	.	0	-1	.	1	.
CCc1nc2c(OCc3c(C)noc3C)cccn2c1N(C=O)Cc1ccccc1	.	.	-1	.	.	.
COc1cc(NC(=O)C2CCCO2)c(OC)cc1NC(=O)c1ccccc1 (stereo unspecified)	-2	78*	-1	12	0	28
Cn1c(N)c(C(=O)COC(=O)CSc2ccccc2)c(=O)n(C)c1=O	2	-1	4	4	8.5*	11
O=C(NNc1nc2c(F)cccc2s1)C1COc2ccccc2O1 (stereo unspecified)	1	19	1	0	0	4
Cc1cccc2c1nc(-c1ccccc1)n1nnnc21	6	57*	3	-9	1	16
COc1ccc(N(CC(=O)N/N=C/c2cc3ccc(OC)cc3nc2Cl)S(=O)(=O)c2ccccc2)cc1	2	5	.	29	.	59*
COC(=O)c1cc(OC)c(OC)cc1NC(=S)NC(=O)c1ccco1	-3	19	-2	33	-1	73*
COc1ccc2sc(-c3ccccc3OC)c(C#Cc3cncn3C)c2c1	.	48*	-3	.	-1	.
O=C(COC(=O)c1ccc(S(=O)(=O)N2CCCCCC2)cc1)NCc1ccc(Cl)cc1	.	0	2	.	1	.
Cc1ccc(S(=O)(=O)N(C)C)cc1NC(=O)c1cc(-c2ccco2)nc2ccccc12	3	11	-5	-11	-2	-15
Cc1cc(=O)[nH]c(N/N=C/c2cccc(Br)c2)n1	0	22	1	7	2	8
CCCNC(=O)c1noc2c1CCc1cc(OC)ccc1-2	11	-3	3	18	3	67*
CCOc1ccc(NC(=O)c2cccc(S(=O)(=O)NCc3cccnc3)c2)cc1	.	.	-1	.	1	.
COc1ccc(/C=C/C(=O)c2ccccc2)c(OC)c1	-1	3	3	31	4	72*
COc1ccccc1NC(=O)/C=C/c1cc([N+](=O)[O-])ccc1OC(F)F	-3	49*	2	-3	1	-16
O=C(COC(=O)c1nsc(Cl)c1Cl)NC1CCCCC1	-4	0	1	0	-1	1
